{"source": "PubChem BioAssay AID588832", "about": "(Broad Institute, 2011)", "note": "The whole screen tested about 8,000 compounds, of which fewer than 10 were called active. The rule behind the calls is not given here. Not all results are given here."}
{"test_system": "hedgehog, isoform A (Drosophila melanogaster)", "assay": "Hh protein inhibition, biochemical readout – plate reader, single concentration, primary screen (AID 588832);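 note: 0% = neutral control wells and 100% = positive control wells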", "conditions": "Biochemical plate reader assay, at 30.3 µM, active compounds read high"}
{"smiles": "Cc1cc2cc(CNC(=O)c3ccc(S(=O)(=O)N4CCCCC4)cc3)ccc2[nH]1", "inhibition": "5.36% (inactive)"}
{"smiles": "COc1ccccc1C1C(C(N)=O)=C(C)Nc2nc(-c3ccc(Cl)cc3)nn21", "note": "(stereo unspecified)", "inhibition": "19.2% (inactive)"}
{"smiles": "Cn1c(=O)cc(N2CCc3ccccc32)[nH]c1=O", "inhibition": "1.79% (inactive)"}
{"smiles": "CCOc1ccc(C(=O)c2cnc3ccccc3c2N2CCN(CC)CC2)cc1", "inhibition": "20% (inactive)"}
{"smiles": "O=C(NCc1cn2ccsc2n1)c1c(F)cccc1Cl", "inhibition": "5.46% (inactive)"}
{"smiles": "CC(C)(O)CCCC(C)(O)c1ccc(C(=O)O)cc1O", "note": "(stereo unspecified)", "inhibition": "6.9% (inactive)"}
{"smiles": "COc1ccc(Cc2nc(-c3ccc(Br)o3)no2)cc1OC", "inhibition": "33.3% (inactive)"}
{"smiles": "COc1ccc(CNS(=O)(=O)c2cc3c(cc2Cl)NC(=O)CO3)cc1", "inhibition": "7.24% (inactive)"}
{"smiles": "CC(CCc1ccccc1)NC(=O)C1CCN(C(=O)c2sccc2-n2cccc2)CC1", "note": "(stereo unspecified)", "inhibition": "3.57% (inactive)"}
{"smiles": "CCOC(=O)c1c(C)c(-c2ccccc2)n(CC(=O)N2CCCC2)c1C", "inhibition": "0.909% (inactive)"}
{"smiles": "Cc1ccc(C)c(N2CCN(C(=O)c3ccc4c(=O)n5c(nc4c3)CCCCC5)CC2)c1", "inhibition": "-12.9% (inactive)"}
{"smiles": "Cc1cc2c(cc(C(=O)N3CCC(C(=O)N4CCCC4)CC3)n2Cc2c(F)cccc2Cl)o1", "inhibition": "6.84% (inactive)"}
{"smiles": "CC(=O)Oc1cc2cccc(OC(C)=O)c(=O)c2c(OC(C)=O)c1OC(C)=O", "inhibition": "57.6% (active)"}
{"smiles": "CCOc1ccc(CC(=O)NCc2ccc3c(c2)cc(C)n3C)cc1", "inhibition": "3.85% (inactive)"}
{"smiles": "CCC1=Nc2cc(C(=O)O)ccc2Sc2ccccc21", "inhibition": "1.79% (inactive)"}
{"smiles": "O=C(CN1CCOc2ccccc21)NC1CCCCCCC1", "inhibition": "25% (inactive)"}
{"smiles": "CC(C)[C@H](NC(=O)[C@@H]1Cc2c([nH]c3ccccc23)C2c3ccccc3C(=O)N21)C(=O)N1CCC[C@H]1C(=O)O", "note": "(stereo partly specified)", "inhibition": "5.17% (inactive)"}
{"smiles": "Cn1cc(S(=O)(=O)N2CCc3ccccc32)cc1C(=O)NC1CCCCC1", "inhibition": "10.2% (inactive)"}
{"smiles": "O=C(Cn1ncc2c1-c1ccccc1OC2)Nc1ccc(S(=O)(=O)N2CCCCC2)cc1", "inhibition": "6.96% (inactive)"}
{"smiles": "Cc1ccc(-c2nc(CS(=O)CC(=O)NCCCN3CC(C)CC(C)C3)c(C)o2)cc1", "note": "(stereo unspecified)", "inhibition": "3.85% (inactive)"}
{"smiles": "COc1cc(OC)c(NS(=O)(=O)c2coc(C(N)=O)c2)cc1Cl", "inhibition": "25% (inactive)"}
{"smiles": "CCc1cccc(NC2c3ccccc3C(=O)N2c2ccc(C)cn2)c1", "note": "(stereo unspecified)", "inhibition": "5.06% (inactive)"}
{"smiles": "COc1cccc(-c2nc(C(=O)NCC3CCCO3)cc3c2[nH]c2ccccc23)c1", "note": "(stereo unspecified)", "inhibition": "0.0615% (inactive)"}
{"smiles": "CC(=O)O[C@H]1C(=O)[C@@]2(C)C([C@H](OC(=O)c3ccccc3)[C@]3(O)C[C@H](OC(=O)[C@H](O)[C@@H](NC(=O)c4ccccc4)c4ccccc4)C(C)=C1C3(C)C)[C@]1(OC(C)=O)CO[C@@H]1C[C@H]2O", "note": "(stereo partly specified)", "inhibition": "5.12% (inactive)"}
{"smiles": "COc1ccc(NC(=O)NCCCN2CCN(c3cc(C)ccc3C)CC2)cc1", "inhibition": "3.64% (inactive)"}
{"smiles": "CCc1ccccc1NC(=O)c1cc(S(=O)(=O)N2CCc3ccccc32)cn1C", "inhibition": "5.06% (inactive)"}
{"smiles": "Cc1ccc2c(c1)N(CC(=O)NC1CCCC1)C(=O)c1cccnc1O2", "inhibition": "16.7% (inactive)"}
{"smiles": "CC(=O)NCCn1c(C)cc2ccccc21", "inhibition": "0% (inactive)"}
{"smiles": "C/C=C(/C)C(=O)OC1c2c(ccc3ccc(=O)oc23)OC(C)(C)C1OC(=O)/C(C)=C\\C", "note": "(stereo unspecified)", "inhibition": "5.23% (inactive)"}
{"smiles": "Cc1c(S(=O)(=O)Nc2cccc(Cl)c2)c(=O)n(C)c(=O)n1C", "inhibition": "0.909% (inactive)"}
{"smiles": "O=C(NCCN1CCCC1)c1ccc2c(c1)N(Cc1ccc(F)cc1)C(=O)c1ccccc1S2=O", "note": "(stereo unspecified)", "inhibition": "0.909% (inactive)"}
